The record followed here is PubChem BioAssay.

The inhibition is the relative decrease from the control value, in per cent.

Values without a mark were called inactive. Activity calls are given as the source filed them. Cut-off read from the data, not from the text of the source: active = inhibition above about 36%; inactive = the rest.

The test system of the test is transactivating tegument protein VP16 (Human herpesvirus 1). The test can be described thus: VP16 transactivation reporter inhibitors, counter-screen for SRC2 inhibitor project, cell-based, luminescence, single concentration (AID 652007). The note with it: cell-based VP16 transactivation luciferase reporter, at 8.9 µM, stronger effect = higher value. On the technique in general: Counterscreens check selectivity or assay interference.
As for `C=C1C(=O)[C@]23C[C@H]1CC[C@H]2[C@]1(C)CCC[C@@](C)(C(=O)OC)[C@H]1C[C@@H]3O`, the inhibition was 77.6% (active).
With `O=C(O)CCC(=O)Nc1ccc(NC(=O)c2ccc(Cl)cc2Cl)c(Cl)c1`, the inhibition is -5.8%.
To `CCOC(=O)C1CCN(S(=O)(=O)c2ccc(NC(=O)OC)cc2)CC1` belongs -1.65%; to `CC(NC(=O)CCc1nnc(-c2ccc(-c3ccccc3)cc2)o1)c1nc2ccccc2[nH]1` (stereo not given), 15.2%; to `CCc1ccc(-c2nc(CS(=O)CC(=O)NCc3ccccc3)c(C)o2)cc1` (stereo not given), -8.7%.
The value for `COc1ccc(Nc2nc(C)nc3c2oc2ccccc23)c(OC)c1` was 2.99%; that for `O=C(NC1=NCCS1)C1COc2ccccc2O1` (stereo not given) was 29.5%; that for `c1nnc2c3c4c(sc3ncn12)CCC4` was 4.85%.
To `CN(c1ccccc1)S(=O)(=O)c1ccc(C(=O)NCc2ccccc2CN2CCCC2)cc1` belongs -19.8%; to `CC(c1nccs1)N(C)C(=O)CCc1nnc(-c2ccc(-c3ccccc3)cc2)o1` (stereo not given), -11%.
Take `CC(=O)C1=CCC(c2ccccc2Cl)N(S(=O)(=O)c2ccc(C)cc2)C1` (stereo not given): the inhibition was 13.9%.
The value for `O=[N+]([O-])c1ccc(Sc2nccn2Cc2ccccc2)c([N+](=O)[O-])c1` was 4.42%.
To `CC(=C\c1ccccc1)/C=C1/SC(=S)N(CCCC(=O)O)C1=O` belongs 78.9% (active).
To `COc1ccc2c(n1)Sc1nc3ccccc3nc1N2` belongs -80.4%.
Take `CC(C)(C)c1nn(-c2ccccc2)c2[nH]c(=O)c(CNc3ccc4c(c3)OCCO4)cc12`: the inhibition is -7.89%.
For the compound `CC(C)(C)c1ccc(OC(=O)Nc2ccc(O)c(C(=O)O)c2)cc1`, the inhibition is 7.15%.
Take `CCc1nnc(NC(=O)c2nc(S(=O)(=O)Cc3ccc(C)cc3)ncc2Cl)s1`: the inhibition was 48.1% (active).
To `CSC1=C(C#N)C(c2ccc3c(c2)OCO3)C2=C(CCCC2=O)N1` (stereo not given) belongs 0.63%; to `COc1ccc(/C=C2\SC(=S)N(CCCC(=O)N3CCOCC3)C2=O)cc1`, 45.9% (active).
The value for `Cc1ccc2c(c1)N(C(C)C(=O)NCc1ccc3c(c1)OCO3)C(=O)CO2` (stereo not given) was -10.5%; that for `O=C(Cn1ncc2c([nH]c3ccccc32)c1=O)NCCc1ccccc1` was 21.4%.
The value for `CN(/C(=N\S(=O)(=O)c1ccccc1)c1ccccc1)c1ccc(O)cc1` was -3.87%; that for `Cc1cccc(NC(=S)NNc2ncc(C(F)(F)F)cc2Cl)c1` was 24.3%; that for `Cc1cc(=O)oc2cc(OC(C)C(=O)NCCc3ccc(S(N)(=O)=O)cc3)ccc12` (stereo not given) was -19.6%.
For `O=C(CCCN1C(=O)/C(=C/c2ccccc2Cl)SC1=S)NNC(=O)c1ccccc1`, the inhibition was 61.2% (active).
The value for `CC(=O)NN1C(=O)/C(=C\c2ccc(Br)o2)SC1=S` was 14.8%; that for `O=C(CCl)Nc1ccccc1C(=O)NCc1ccccc1` was 0.94%.
To `COC(=O)c1ccc(-c2nc3cc(N)ccc3o2)cc1` belongs -20.4%; to `CC(NC(=O)CCc1nnc(-c2ccc(-c3ccccc3)cc2)o1)c1nccs1` (stereo not given), 17%; to `CC1(C(=O)NS(=O)(=O)Cc2ccccc2C(F)(F)F)CCN1C(=O)c1ccco1` (stereo not given), 0.06%.
The value for `COC(=O)CCCNC(=O)CCc1nnc(-c2ccc(-c3ccccc3)cc2)o1` was 34%; that for `CCS(=O)(=O)Nc1ccc(C2=NN(C(=O)c3ccco3)C(c3cccs3)C2)cc1` (stereo not given) was -5.61%.
As to `O=C(c1ccc(CS(=O)Cc2ccc(Cl)cc2)o1)N1CCN(c2ccccn2)CC1` (stereo not given), the inhibition is -9.03%.
The value for `Cc1ccc(C(=O)c2cnc3ccccc3c2-c2ccccc2)cc1` was -3.52%; that for `O=C(CSCc1ccc(C(=O)O)cc1)Nc1ccccc1` was -18.8%; that for `Cc1nc(=O)c(-c2ccccc2)c(C)n1-c1ccccc1Cl` was -4.06%.
The value for `Cc1cc(C(=O)NNS(=O)(=O)c2cc(C(=O)O)ccc2Cl)c(C)n1-c1ccccc1` was 2.27%; that for `CC(C)(C)n1nc2c(c1NC(=O)c1cc([N+](=O)[O-])ccc1Cl)CS(=O)(=O)C2` was 25.2%; that for `CCC/C(C#Cc1cc(OC)cc(OC)c1)=C1/c2ccccc2C(=O)N1c1ccccc1` was 3.37%.
Take `CN(c1ccccc1)S(=O)(=O)c1ccc(Cl)c(C(=O)Nc2ccncc2)c1`: the inhibition is 0.61%.
